# Only some compounds are listed: those with a hit (about 6.7% of all), similar ones and a draw of the others.
# T cruzi growth = T. cruzi intracellular proliferation inhibitors, primary screen, cell-based, beta-gal Tulahuen parasites, NIH3T3 host, luminescence; T. cruzi beta-gal in NIH3T3, GalScreen luminescence, 90 h; inhibition, % at 8.34 µM; 77,000 tested, 5.9% active; AID 624255, 2012;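 active means mean inhibition above about 93%, with at least 55% of replicates each passing it, limit read from the data, passing the limit was not always enough; inconclusive means only one of those two conditions holds; inactive means neither condition holds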
# Pf Dd2 growth = P. falciparum Dd2 growth inhibitors, primary screen, SYBR Green fluorescence, single dose replicates | 72 h; hits give low values | activity change, % at 10 µM | 94,000 tested, 2.3% active | AID 1159554, 2015; in the data active means activity change below about -80%; inconclusive means no clear call, values can overlap the other calls
# C diff HTS = C. difficile growth inhibitors, primary screen, HTS. Clostridium difficile clinical isolate growth, OD600, 24 h; hits give low values. growth activity, negative = inhibition, % at 16 µg/mL (by protocol). 86,000 tested, 0.25% active. AID 1259249, 2017;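 active means mean growth activity at or below -80% and every replicate also at or below -80%; inconclusive means mean at or below -80% but some replicate above -80%; inactive means mean growth activity above -80%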;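 further: 0% = DMSO wells and -100% = levofloxacin 16 µg/mL wells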
# The depositor's hits bear a star; ? = inconclusive; . = no result given; ! = a repeat was not active.
SMILES,T cruzi growth,Pf Dd2 growth,C diff HTS
CCC(=O)N1CC2(C1)[C@H](c1ccccc1)[C@@H](CO)N2CC1CCOCC1,.,-15,0
Cc1ccccc1S(=O)(=O)N1[C@H](C#N)[C@@H](c2ccccc2)[C@H]1CO,19,28,-4
CCCNC(=O)N(C)C[C@H]1Oc2cc(-c3ccc(C)cc3)ccc2S(=O)(=O)N([C@H](C)CO)C[C@H]1C,15,-26,0
C[C@H]1CCCCO[C@@H](CN(C)CC2CCCCC2)[C@@H](C)CN([C@@H](C)CO)C(=O)c2cc(NC(=O)Nc3cccc4ccccc34)ccc2O1,120,-83*,0
CCCNC(=O)N1[C@H](CO)[C@H](c2ccccc2)[C@@H]1CNC(=O)c1ccc(F)cc1,37,-3,.
CC(C)NC(=O)Nc1ccc2c(c1)CC(=O)N([C@@H](C)CO)C[C@H](C)[C@@H](CN(C)C)O2,11,-9,4
CCCN(C)C[C@H]1OCCCC[C@@H](C)Oc2ccc(NC(=O)c3ccccc3)cc2C(=O)N([C@@H](C)CO)C[C@H]1C,0,-91*,-1
COc1cc(CN2[C@@H]3CNC[C@H]2C3c2ccc(/C=C/c3ccccc3)cc2)cc(OC)c1 (stereo not given in full),.,-33,-93*!
O=C(Nc1ccc2c(c1)[C@H]1C[C@@H](CC(=O)N3CCc4ccccc4C3)O[C@@H](CO)[C@H]1O2)Nc1ccccc1F,.,-57,6
C[C@@H]1CN([C@H](C)CO)C(=O)c2cc(NS(C)(=O)=O)ccc2O[C@@H]1CN(C)C(=O)Nc1ccc(C(F)(F)F)cc1,-14,-5,-3
C[C@H]1CCCCO[C@H](CN(C)S(=O)(=O)c2ccc(F)cc2)[C@@H](C)CN([C@@H](C)CO)C(=O)c2cc(NC(=O)Nc3ccc4c(c3)OCO4)ccc2O1,79,-76,-1
c1ccc(CN2C[C@@H]3N[C@H](C2)C3c2ccc(-c3ccccc3)cc2)cc1 (stereo not given in full),.,21,-6
COc1cccc(C#Cc2ccc([C@@H]3[C@@H](CO)N(C(=O)C4CCCC4)[C@H]3C#N)cc2)c1,.,-83*,4
N#C[C@H]1[C@@H](c2ccc(-c3ccc(F)cc3)cc2)[C@@H](CO)N1C(=O)Cc1ccccc1,74,-7,6
Cc1ccc(S(=O)(=O)N(C)C[C@H]2Oc3ccc(NS(=O)(=O)c4cccs4)cc3C(=O)N([C@@H](C)CO)C[C@@H]2C)cc1,-14,-26,-2
C[C@H]1CN([C@@H](C)CO)C(=O)c2cccc(NC(=O)CCCCCC(=O)Nc3ccccc3N)c2O[C@H]1CN(C)Cc1ccc(Oc2ccccc2)cc1,.,-90*,10
N#C[C@H]1[C@@H](c2ccc(C#CC3CCCC3)cc2)[C@@H](CO)N1S(=O)(=O)Cc1ccccc1,89,-89*,-13
COc1cccc(NC(=O)N2C[C@H](O)COC[C@H]3O[C@@H](CC(=O)NC4CCCC4)CC[C@@H]32)c1,-2,8,.
CO[C@H]1CN(C)C(=O)c2cc(NC(=O)Nc3ccc(Cl)c(Cl)c3)ccc2OC[C@H](C)NC[C@H]1C,-43,-84*,-99*
CCCN(C)C[C@H]1OCCCC[C@@H](C)Oc2ccc(NS(C)(=O)=O)cc2C(=O)N([C@H](C)CO)C[C@@H]1C,38,0,3
C[C@@H]1CN([C@H](C)CO)C(=O)c2cc(NS(=O)(=O)c3ccc(Cl)cc3)ccc2O[C@@H]1CN(C)Cc1ccc(C(=O)O)cc1,92,-71,.
C[C@H]1CN([C@@H](C)CO)C(=O)c2cccc(NC(=O)c3nc4ccccc4s3)c2O[C@H]1CN(C)C(=O)Nc1cccc2ccccc12,74,-27,.
CC(=O)N(C)C[C@H]1Oc2cc(C#CC(C)(C)O)ccc2S(=O)(=O)N([C@@H](C)CO)C[C@@H]1C,.,-5,-1
O=C(NCc1ccccc1)[C@@H]1[C@@H](CO)[C@@H]2Cn3c(cccc3=O)[C@H]1N2C(=O)CC1CC1,9,4,-1
C[C@H](O)C#Cc1ccc([C@H]2[C@@H](CO)N3CCCCN(S(=O)(=O)Cc4ccccc4)C[C@H]23)cc1,37,1,9
SMILES,T cruzi growth,Pf Dd2 growth,C diff HTS
CC(C)CC#Cc1ccc2c(c1)O[C@H](CN(C)C(=O)Cc1ccccn1)[C@H](C)CN([C@H](C)CO)S2(=O)=O,32,-16,-6
CNC[C@@H]1Oc2ccc(NC(=O)Nc3c(C)noc3C)cc2C(=O)N([C@@H](C)CO)C[C@H]1C,-8,-2,0
OC[C@H]1[C@@H](c2ccc(C#Cc3ccccc3)cc2)[C@H]2CN(Cc3cncnc3)CCCCN21,46,3,-5
C[C@@H]1CN([C@@H](C)CO)C(=O)c2cc(NS(C)(=O)=O)ccc2O[C@H]1CN(C)Cc1ccc(Cl)c(Cl)c1,65,-5,-6
COc1ccc(NC(=O)N2CCCCN3[C@H](CO)[C@H](c4ccc(C#Cc5ccccc5)cc4)[C@@H]3C2)cc1,62,-84*,-15
CCS(=O)(=O)N1CC2(CN(Cc3ccc4c(c3)OCO4)[C@@H](CO)c3[nH]c4cc(OC)ccc4c32)C1,.,-69,-12
COCC#Cc1ccc(CC[C@H]2O[C@H]3CC[C@H](CO)O[C@H]3C[C@@H]2n2cc(C3CC3)nn2)cc1,.,-87*,1
COc1ccc2c3c([nH]c2c1)[C@@H](CO)N(Cc1cccc(Cl)c1)CC31CCN(C(C)=O)CC1,.,-88*,7
COc1ccc(C#Cc2ccc3c(c2)O[C@@H](CN(C)S(=O)(=O)c2ccccc2F)[C@@H](C)CN([C@@H](C)CO)S3(=O)=O)cc1,.,-90*,2
CNC[C@@H]1Oc2cc(C#Cc3ccc(OC)cc3)ccc2S(=O)(=O)N([C@@H](C)CO)C[C@H]1C,85,-85*,3
CO[C@@H]1CN(C)C(=O)c2cc(NC(=O)c3cc(C)on3)ccc2OC[C@@H](C)N(S(=O)(=O)c2ccccc2)C[C@H]1C,42,-42,.
COc1ccc(CN(C)C[C@@H]2Oc3ccc(NS(C)(=O)=O)cc3C(=O)N([C@H](C)CO)C[C@@H]2C)cc1,.,-1,0
CO[C@H]1CN(C)C(=O)c2ccc(NC(=O)Nc3ccc(C(F)(F)F)cc3)cc2OC[C@H](C)NC[C@H]1C,26,-90*,.
C[C@@H]1CN([C@H](C)CO)C(=O)c2cc(NC(=O)Nc3cccc4ccccc34)ccc2O[C@@H](C)CCCCO[C@@H]1CN(C)S(=O)(=O)c1ccccc1,.,-93*,2
CO[C@@H]1CN(C)C(=O)c2ccc(NC(=O)Nc3ccc(C(F)(F)F)cc3)cc2OC[C@H](C)NC[C@@H]1C,0,-21,.
C[C@@H]1CN([C@H](C)CO)S(=O)(=O)c2ccc(C#Cc3cccc(F)c3)cc2O[C@@H]1CN(C)CC1CC1,.,-40,5
